A selection: hits, their analogues and other compounds. The true share with any hit is near 5.2%.
Tau fluor counter – counter-screen for tau fibril formation inhibitors | AID 1463 | 280,000 tested, 0.93% active | tau K18 P301L Alexa594 fluorescence, heparin fibrillization | Potency, µM (series often up to 57.7 µM), for inactives: top-dose activity change, negative = decrease; note: potency is the fitted concentration of half-maximal effect; nearly all actives have a fitted effect of over 55% in size
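Human tau K18 P301L (15 uM unlabeled, 0.24 uM Alexa 594-labeled) in 100 mM sodium acetate pH 7 with 20 uM heparin, 6 hr at 37 C. ThT 30 uM added, 1 hr ambient; Alexa 594 FP and total fluorescence read at 555/632 nm.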
Tau fibril ThT – blocks human tau fibril formation measured by thioflavin T | AID 1460 | P10636 | Potency, µM (doses to about 57.4 µM), inactives show top-dose activity, negative = inhibition, usual class: inhibitors | recombinant tau K18 P301L (four-repeat tau fragment), heparin-induced fibrillization, ThT fluorescence | 270,000 tested, 2.1% active; note: potency is the fitted concentration of half-maximal effect; nearly all actives have a fitted effect of over 55% in size
Target sequence (P10636 561-689 P618L limits assumed): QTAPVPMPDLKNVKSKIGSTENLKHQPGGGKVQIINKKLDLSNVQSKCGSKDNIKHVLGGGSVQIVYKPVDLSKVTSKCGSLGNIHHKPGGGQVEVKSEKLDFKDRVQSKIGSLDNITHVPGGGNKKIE
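Heparin-induced (20 uM) aggregation of recombinant human K18 P301L tau, 15 uM unlabeled with 0.24 uM labeled, pH 7 acetate buffer, 6 hr at 37 C with compound. Fibrils quantified by 30 uM ThT fluorescence after 1 hr ambient incubation.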
Tau fibril FP – inhibitors of human tau fibril formation | 280,000 tested, 0.39% active | P10636 | Potency, µM (highest dose often 57.7 µM), without a hit: at the highest dose activity, negative = inhibition, actives largely listed as inhibitors | AID 1468 | K18 P301L tau heparin fibrillization, Alexa594 FP, 6 h; note: potency is the fitted concentration of half-maximal effect; nearly all actives have a fitted effect of over 55% in size
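Quantitative HTS format: compounds meet 15 uM recombinant K18 P301L tau and Alexa 594-tau tracer in 100 mM sodium acetate pH 7; 20 uM heparin triggers fibrillization at 37 C over 6 hr; FP gives the signal.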
FBPA coupling cs – counter-screen for Giardia aldolase inhibitors: coupling enzyme system; coupling enzyme system counterscreen, AmpLite Red fluorescence; activity change, negative = inhibition, % at 58.2 µM, hits read low; 290,000 tested, 0.67% active; AID 2472; in the data active = activity change below about -30%
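Compounds tested against the coupling enzymes alone at 57.5 uM final; readout was AmpLite Red fluorescence (525/598 nm) after 20 min at RT.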
Sfp inh – inhibitors of Bacillus subtilis Sfp phosphopantetheinyl transferase; Biochemical Sfp PPTase activity, qHTS; Potency, µM, for inactives: largest response in the series, negative = inhibition, usual class: inhibitors; 310,000 tested, 3.5% active; AID 1490;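 note: the enzyme is Sfp with the accession as filed and its product quenches rhodamine fluorescence; potency is the fitted concentration of half-maximal effect; 0% = enzyme reaction without inhibitor and -100% = no enzyme wells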
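With Hepes-Na pH 7.6 buffer containing 10 mM MgCl2, Sfp (15 nM) modified BHQ-2-YbbR (12.5 uM) using rhodamine-CoA (5 uM). Two reads 30 minutes apart at 525/598 nm yielded each well's rate.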
Active calls of the source: *; ? = inconclusive; . = not tested or not shown; ! = not active in a repeat; [ ] = another dose, or the depositor's remark. Unless noted, calls come from the whole dose curve; as a rule, active = well fitted curve in the direction sought with a large enough effect; inconclusive = small, poorly fitted or top-dose-only effect, or another doubt; inactive = no such curve, though single readings can be large; an effect the other way counts as inactive or inconclusive. Unless noted, % is set by controls: 0 for no effect and ±100 for the full control effect.

SMILES	Tau fluor counter	Tau fibril ThT	Tau fibril FP	FBPA coupling cs	Sfp inh
O=C(N=Nc1c(O)n(Cc2ccccc2)c2ccccc12)c1cc2ccccc2cc1O	-23%	13µM*	?	4	?
N#C/C(=C\c1ccc(C(=O)O)cc1)c1nc2sc3c(c2c(=O)[nH]1)CCCC3	?	14µM*	-8%	4	-13%
CCOC(=O)CCCc1ccc(/C(C)=N/NC(N)=S)cc1	-26%	.	3%	-4	56µM*
CCCn1c2ccc(C)cc2c2n[nH]c(=S)nc21	.	.	.	1	40µM*
O=C(CC1SC(=Nc2ccccc2)N(CCc2c[nH]c3ccccc23)C1=O)Nc1ccccc1F (stereo not drawn)	13µM*[quencher]	-15%	-6%	0	?
COc1cccc(NC(=O)CN2C(=O)CC(c3ccco3)Sc3ccccc32)c1 (stereo not drawn)	-26%	-11%	-7%	.	.
Cc1cccc(CN2CCN([C@@H](c3ccccc3)c3ccc(Cl)cc3)CC2)c1	.	.	.	0	10%
CCOC(=O)c1ccc2c(c1)n(CC)c(/C=C/N(C)c1ccccc1)[n+]2CC	10%	-6%	-1%	-1	14%
N=C1/C(=C\c2coc3ccc(O)cc3c2=O)C(=O)N=C2SC=CN12	?	13µM*	-14%	0	?
c1cc(-c2cnn3cc(-c4ccc(OCCN5CCCCC5)cc4)cnc23)ccn1	.	.	.	-3	-3%
O=C1/C(=C\c2cccc(O)c2)SC(=S)N1Cc1ccccc1	.	.	.	2	-6%
Oc1ccc(N=Nc2ccccc2)cc1	.	.	.	0	9%
CCOc1ccc(NC(=O)C2CCN(c3nnc(C)c4c(C)n(-c5ccccc5)nc34)CC2)cc1	2%	4%	6%	.	.
O=c1cnc2cnc(N3CCNCC3)nc2n1Cc1cccs1	.	.	.	0	-2%
c1ccc(-c2n[nH]c3c2oc2ccccc23)cc1	?	-10%	?	-1	-22%
O=C(Cn1nc(CNc2ccc(Br)cc2)[n+]2c1CCCCC2)c1ccc([N+](=O)[O-])cc1	-22%	?	6%	-4	56µM*
O=C(N/N=C/C(Cl)=C/c1ccccc1)c1ccco1	-16%	-7%	-14%	2	-15%
COc1ccc(CN(Cc2ccc(C(=O)O)cc2)C(=S)Nc2ccccc2F)cc1OC	0%	-2%	-1%	5	50µM*
Cc1ccc2oc(=O)c(/C=C(\O)C(C)(C)C)nc2c1	-28%	?	-4%	3	56µM*
CN(Cc1ccco1)c1ncnc2ccc(-c3cccnc3)cc12	-2%	4%	-1%	-8	-28%
COc1ccc(OC)c(-n2c(-c3cnccn3)n[nH]c2=S)c1	-10%	-4%	-2%	-14	-20%
CCOc1cc(C2C(C(=O)OC)=C(C)NC3=C2C(=O)c2ccccc23)ccc1OC (stereo not drawn)	?	?	5%	.	.
O=C(O)CCc1ccc(-c2cccs2)n1-c1ccc(C(=O)O)cc1	-12%	?	-2%	13	28µM*
CCCCCCCCCCC[N+](C)(C)CC/C=C1/c2ccccc2Sc2ccc(Cl)cc21	.	.	.	0	40µM*
O=[N+]([O-])c1ccccc1/C=N/n1c(C2CCCCC2)n[nH]c1=S	-2%	1%	-6%	-3	50µM*
COc1ccc2nc(-n3c(O)c(C4=c5ccccc5=NC4=O)[nH]c3=S)sc2c1	8.9µM*[quencher]	2.2µM*	?	2	50µM*
Cc1ccc2c(c1)c1ncnc(N3CCOCC3)c1n2C	-10%	-20%	-5%	0	16%
O=c1cc(-c2ccccc2)oc2cc(O)c(O)c(O)c12	?	25µM*	28µM*	-45*	28µM*!
CC1(C)CC(=O)C2=C(C1)N(Cc1ccco1)C(=O)C2(NC(=O)c1cccnc1)C(F)(F)F (stereo not drawn)	-10%	-18%	-3%	0	22µM*

From PubChem BioAssay
